# Measurements taken from PubChem BioAssay (NCATS).
# Results filed as inconclusive are left out. Entries that show only a call come without a potency. Calls of active or inactive are those of the source. Unless noted, the call rests on the fitted dose curve.
# Legend:
# [1] = Primary qHTS for Huh7 cytotoxicity: counterscreen for inhibitors of MERS-S pseudotyped particle cell entry (AID 1479147)
# [2] = Primary qHTS for inhibitors of MERS-S pseudo-typed particle cell entry (AID 1479149); further: nearly all actives have a fitted effect of over 60% in size; further: potency means the concentration at half of the fitted maximal effect
# [3] = Primary qHTS for Vero E6 cytotoxicity: counterscreen for inhibitors of SARS-S pseudo-typed particle cell entry (AID 1479150)
# [4] = Confirmatory qHTS for VERO E6 Cytotoxicity Assay: Counterscreen for SARS-CoV-2 CPE Assay (AID 1508605); further: nearly all actives have a fitted effect of over 60% in size; further: potency means the concentration at half of the fitted maximal effect
# [5] = Primary qHTS for inhibitors of La Crosse Virus (LACV) - induced cell death in SH-SY5Y cells (AID 1508616; active means well fitted curve in the direction sought with a large enough effect; an effect the other way counts as inactive or inconclusive;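 further: top concentration of the series differs between compounds; higher means more rescue of cells from virus-induced death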)
# In short: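 Cytopathicity rescue screen: compounds pinned onto SH-SY5Y cells, which are then infected with LACV (MOI 0.01) and held 6 days at 37C. Percent activity is scaled between infected DMSO control and uninfected DMSO control.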
# [6] = Primary qHTS for small molecule stabilizers of the endoplasmic reticulum resident proteome: Secreted ER Calcium Modulated Protein (SERCaMP) assay (AID 1508630; active means well fitted curve in the direction sought with a large enough effect; an effect the other way counts as inactive or inconclusive)
# In short: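 The SH-SY5Y reporter protocol was run at 3 concentrations up to 38.3 uM (primary) or 11 concentrations (follow-up): 16 h compound, 100 nM thapsigargin for 4 h, then extracellular luciferase luminescence.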
# [7] = A High-Content qHTS Against Drug Library for the Identification of Small Molecules that Inhibit DYT1 Early Onset Primary Dystonia-Associated Cell Pathology (AID 1645839); further: series mostly up to about 46 µM
# In short: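 High-content imaging quantified EGFP-TorsinA mislocalization in HEK293-derived cells inducibly expressing DYT1 mutant torsinA, after 48 h exposure to compound given together with tetracycline induction. Cell count served as a toxicity channel alongside %pathology.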
# [8] = target: Calcium and integrin-binding protein 1 (Homo sapiens) (UniProt Q99828); assay: Primary qHTS for Identification of Calcium Integrin Binding Protein 1 (CIB1) Competitor (AID 1508620; active means well fitted curve in the direction sought with a large enough effect; an effect the other way counts as inactive or inconclusive;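 further: GST tagged CIB1 binding a fluorescein labelled alphaIIb integrin peptide tracer; top concentration of the series differs between compounds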)
# In short: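 CIB1-GST (1 uM final) and compound incubated 15 min at room temperature before adding FITC-alphaIIb peptide tracer (100 nM final). Competition for binding read by fluorescence polarization (ex 480, em 540) after another 15 min at room temperature.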
# Chain of Calcium and integrin-binding protein 1 (Homo sapiens) (Q99828 whole entry, looked up): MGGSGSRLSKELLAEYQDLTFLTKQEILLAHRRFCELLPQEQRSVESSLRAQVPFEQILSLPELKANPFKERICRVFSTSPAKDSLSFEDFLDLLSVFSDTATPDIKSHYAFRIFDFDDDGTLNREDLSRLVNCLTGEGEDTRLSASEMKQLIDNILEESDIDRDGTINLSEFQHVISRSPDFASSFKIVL
compound,measurement,setting,value
Cc1c(N(C)CS(=O)(=O)O)c(=O)n(-c2ccccc2)n1C,Potency,[1],inactive
same,Potency,[2],inactive
same,Potency,[3],inactive
COc1c(N2C[C@@H]3CCCN[C@@H]3C2)c(F)cc2c(=O)c(C(=O)O)cn(C3CC3)c12,Potency,[1],inactive
same,Potency,[2],inactive
same,Potency,[3],inactive
NC1CCN(c2nc3c(cc2F)c(=O)c(C(=O)O)cn3-c2ccc(F)cc2F)C1 (stereo not drawn),Potency,[1],inactive
same,Potency,[2],inactive
same,Potency,[3],inactive
Clc1cccc(Cl)c1NC1=NCCN1,Potency,[1],inactive
same,Potency,[2],inactive
same,Potency,[3],inactive
CCCCCN(CCCOC)C(=O)C(CCC(=O)O)NC(=O)c1ccc(Cl)c(Cl)c1 (stereo not drawn),Potency,[1],inactive
same,Potency,[2],inactive
same,Potency,[3],inactive
Cc1ccnc(NS(=O)(=O)c2ccc(N)cc2)n1,Potency,[1],inactive
same,Potency,[2],inactive
same,Potency,[3],inactive
CC(C)(Sc1cc(C(C)(C)C)c(O)c(C(C)(C)C)c1)Sc1cc(C(C)(C)C)c(O)c(C(C)(C)C)c1,Potency,[1],inactive
same,Potency,[2],inactive
same,Potency,[3],inactive
CCN1CC(CCN2CCOCC2)C(c2ccccc2)(c2ccccc2)C1=O (stereo not drawn),Potency,[1],inactive
same,Potency,[2],inactive
same,Potency,[3],inactive
CCn1cc(C(=O)O)c(=O)c2cnc(N3CCNCC3)nc21,Potency,[1],inactive
same,Potency,[2],inactive
same,Potency,[3],inactive
CCCOC(=O)c1ccccc1,Potency,[1],inactive
same,Potency,[2],inactive
same,Potency,[3],inactive
C[C@@H]1O[C@@H]1P(=O)(O)O,Potency,[1],inactive
same,Potency,[2],inactive
same,Potency,[3],inactive
CC(CCc1ccc(O)cc1)NCCc1ccc(O)c(O)c1 (stereo not drawn),Potency,[1],inactive
same,Potency,[2],inactive
same,Potency,[3],inactive
O=C(O)CN(CCN(CC(=O)O)CC(=O)O)CCN(CC(=O)O)CC(=O)O,Potency,[1],inactive
same,Potency,[2],inactive
same,Potency,[3],inactive
O=C(OCC1(COC(=O)c2cccnc2)CCCC(COC(=O)c2cccnc2)(COC(=O)c2cccnc2)C1O)c1cccnc1,Potency,[1],inactive
same,Potency,[2],inactive
same,Potency,[3],inactive
CN(C)C(=O)Oc1ccc[n+](C)c1,Potency,[1],inactive
same,Potency,[2],inactive
same,Potency,[3],inactive
C=CCN1CCc2nc(N)sc2CC1,Potency,[1],inactive
same,Potency,[2],inactive
same,Potency,[3],inactive
CCOCCn1c(C2CCN(CCc3ccc(C(C)(C)C(=O)O)cc3)CC2)nc2ccccc21,Potency,[1],inactive
same,Potency,[2],inactive
same,Potency,[3],inactive
NC(CS)C(=O)O (stereo not drawn),Potency,[1],inactive
same,Potency,[2],inactive
same,Potency,[3],inactive
CCCCC(CC)CNC(=O)CC(C)OC(=O)CCC(=O)O (stereo not drawn),Potency,[1],inactive
same,Potency,[2],inactive
same,Potency,[3],inactive
NCCCC[C@H](N[C@@H](CCc1ccccc1)C(=O)O)C(=O)N1CCC[C@H]1C(=O)O,Potency,[1],inactive
same,Potency,[2],inactive
same,Potency,[3],inactive
CC(C)[C@H](N)C(=O)OCCOCn1cnc2c(=O)[nH]c(N)nc21,Potency,[1],inactive
same,Potency,[2],inactive
same,Potency,[3],inactive
CN1CCN2c3ncccc3Cc3ccccc3C2C1 (stereo not drawn),Potency,[1],inactive
same,Potency,[2],inactive
same,Potency,[3],inactive
O=C(CCBr)N1CCN(C(=O)CCBr)CC1,Potency,[1],inactive
same,Potency,[2],inactive
same,Potency,[3],inactive
CN1[C@@H]2CC[C@H]1CC(OC(c1ccccc1)c1ccccc1)C2 (stereo partly drawn),Potency,[4],inactive
CCOC(=O)C1=C(COCCN)NC(C)=C(C(=O)OC)C1c1ccccc1Cl (stereo not drawn),Potency,[4],inactive
c1ccc2c(c1)sc1ccccc12,outcome,[5],inactive
same,Potency,[6],inactive
CCC(CC)(CNC(=O)CCCO)c1cccc(OC)c1,outcome,[5],inactive
same,Potency,[6],inactive
same,outcome,[7],inactive
CC(C)NC(C)C,outcome,[7],inactive
O=C1c2ccccc2C(=O)C1C(=O)C(c1ccccc1)c1ccccc1,outcome,[5],inactive
same,Potency,[8],inactive
same,Potency,[6],inactive
same,outcome,[7],inactive
CN1CCN(CCC=C2c3ccccc3Sc3ccc(S(=O)(=O)N(C)C)cc32)CC1,Potency,[2],inactive
same,Potency,[4],11.2 µM (active)
Cc1ccc(Nc2nccc(N(C)c3ccc4c(C)n(C)nc4c3)n2)cc1S(N)(=O)=O,Potency,[1],inactive
same,Potency,[3],inactive
Cc1cc(C(C#N)c2ccc(Cl)cc2)c(Cl)cc1NC(=O)c1cc(I)cc(I)c1O (stereo not drawn),Potency,[2],20 µM (active)
O=C(OCc1ccccc1)c1ccccc1,Potency,[1],inactive
same,Potency,[3],inactive
CC(=O)O[C@]1(C(C)=O)CC[C@H]2[C@@H]3C[C@H](C)C4=CC(=O)CC[C@]4(C)[C@H]3CC[C@@]21C,Potency,[1],inactive
same,Potency,[3],inactive
O=c1[nH]c(=O)n([C@H]2C[C@H](O)[C@@H](CO)O2)cc1F,Potency,[2],inactive
same,Potency,[3],inactive
C[C@]12CCC(=O)C=C1CC[C@@H]1[C@H]3CC[C@](C)(O)[C@@]3(C)CC[C@@H]12,outcome,[5],inactive
same,Potency,[8],inactive
same,Potency,[6],inactive
C=CCN1C[C@H](C(=O)N(CCCN(C)C)C(=O)NCC)C[C@@H]2c3cccc4[nH]cc(c34)C[C@H]21,Potency,[1],inactive
same,Potency,[3],inactive
Oc1ccc(Cl)c2cccnc12,Potency,[2],inactive
same,Potency,[3],inactive
CNCCC=C1c2ccccc2CCc2ccccc21,Potency,[3],inactive
same,Potency,[4],inactive
CCOc1ccc2nc3cc(N)ccc3c(N)c2c1,Potency,[1],inactive
same,Potency,[3],inactive
CNCCCCOc1ccccc1Cc1ccccc1,Potency,[3],inactive
same,Potency,[4],inactive
COc1cc(C)c(Cc2cnc(N)nc2N)cc1OC,Potency,[1],inactive
same,Potency,[3],inactive
C[n+]1c2cc(N)ccc2cc2ccc(N)cc21 (tested in a mixture with another compound),Potency,[2],7.94 µM (active)
COc1ccc2c3c1O[C@H]1[C@H](O)CC[C@H]4[C@@H](C2)N(C)CC[C@@]341,outcome,[5],inactive
same,Potency,[8],inactive
CN1CCN(C(c2ccccc2)c2ccc(Cl)cc2)CC1 (stereo not drawn),Potency,[1],inactive
same,Potency,[3],inactive
same,Potency,[4],inactive
C#CCC(Cc1cnc2nc(N)nc(N)c2n1)c1ccc(C(=O)N[C@@H](CCC(=O)O)C(=O)O)cc1 (stereo partly drawn),Potency,[2],inactive
C=CCC1([C@H](C)CCC)C(=O)NC(=O)NC1=O,outcome,[5],inactive
same,Potency,[8],inactive
O=c1[nH]c(=O)n([C@H]2C[C@H](O)[C@@H](CO)O2)cc1Br,Potency,[1],inactive
same,Potency,[3],inactive
